Source: PubChem BioAssay (NCI)
This is part of a sample that, as a whole, favours compounds with a hit. Of some 83,000 tested, about 20% had one in any assay.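 Assay: single dose, 48 h. Readout: percent growth (0 = no net growth; negative = cell death). Active: <10.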 A number with no mark means an inactive call. Calls of active or inactive are those of the source.

Assays:
Assay in all cases: NCI-60 one-dose screen, 48 h (100 = growth as untreated, 0 = no growth, -100 = all killed)
Settings in all cases: 10 µM unless noted
NCI-H23 lung = system: NCI-H23 lung
NCI-H226 lung = system: NCI-H226 lung
NCI-H322M lung = system: NCI-H322M lung
HOP-62 NSCLC = system: HOP-62 NSCLC
NCI-H460 lung = system: NCI-H460 lung
HOP-92 NSCLC = system: HOP-92 NSCLC
NCI-H522 lung = system: NCI-H522 lung
A549/ATCC NSCLC = system: A549/ATCC NSCLC
786-0 renal = system: 786-0 renal
COLO 205 colon = system: COLO 205 colon

SMILES	growth (NCI-H23 lung)	growth (NCI-H226 lung)	growth (NCI-H322M lung)	growth (HOP-62 NSCLC)	growth (NCI-H460 lung)	growth (HOP-92 NSCLC)	growth (NCI-H522 lung)	growth (A549/ATCC NSCLC)	growth (786-0 renal)	growth (COLO 205 colon)
C=CC(=O)Nc1cccc(Nc2nc(Nc3ccc(N4CCN(C(C)=O)CC4)cc3OC)ncc2C(F)(F)F)c1	26.7%	26.8%	-28.9% (active)	27.6%	9.55% (active)	-18.1% (active)	-12% (active)	5.15% (active)	8.43% (active)	-37.4% (active)
Cc1cc(-c2cc(O)ccc2Cl)cc2nnc(Nc3ccc(OCCN4CCCC4)cc3)nc12	-63.2% (active)	-51.7% (active)	-94.4% (active)	-66.1% (active)	-81.6% (active)	-69.1% (active)	-49.5% (active)	-70.7% (active)	-60.6% (active)	-61.4% (active)
CCOC(=O)C1=C(C)NC(=O)NC1c1cc(=O)oc2ccc(C)cc12 (stereo not given)	96.9%	93.4%	98.6%	105%	108%	95.6%	81.5%	97.6%	102%	105%
COc1ccc(-c2ccc3c(N4CCOC[C@@H]4C)nc(N4CCOC[C@@H]4C)nc3n2)cc1CO	20.3%	-9.74% (active)	-5.27% (active)	-12.9% (active)	8.4% (active)	-21.1% (active)	8.31% (active)	-12.6% (active)	2.33% (active)	-14.1% (active)
CCCC(=O)OCC1OC(n2cnc3c(=S)nc(N)[nH]c32)C(OC(=O)CCC)C1OC(=O)CCC (stereo not given)	28.9%	33.3%	55.5%	23.1%	34.8%	11%	-5.66% (active)	92.4%	21.5%	79.2%
N#CC(C#N)=NO	92.7%	94.6%	92.1%	85.8%	108%	94%	75%	73.4%	99.5%	113%
COc1cc2ncnc(Nc3cccc(Cl)c3F)c2cc1OC(=O)N1CCN(C)C[C@H]1C	92%	75.7%	10.5%	61.8%	90.2%	51.9%	16.2%	40.8%	75.6%	79.5%
CSC1=C(N)C(=O)c2[nH]cc(CO)c2C1=N	-29.3% (active)	-65.3% (active)	-97.2% (active)	-72.1% (active)	-59.2% (active)	-71.7% (active)	-43.4% (active)	-57.4% (active)	-70.1% (active)	-77.6% (active)
Nc1nc(N)c2cc(CNc3ccc(C(=O)NC(CC(=O)O)C(=O)O)cc3)ccc2n1 (stereo not given)	17.7%	23.2%	66.7%	19.7%	11.5%	48.5%	34.3%	-32.8% (active)	15.8%	51.9%
CNC(=O)c1cccc2cc(Oc3ccnc4cc(OCC5(N)CC5)c(OC)cc34)ccc12	63.9%	47.1%	74.3%	51.7%	56%	64.6%	46.3%	57.4%	76.8%	58%
Cc1ccc(-n2nc(C(C)(C)C)cc2NC(=O)NCc2cc(F)ccc2Oc2ccc3c(cnn3CCO)c2)cc1	20.8%	21.1%	21.6%	26.1%	25.8%	19.5%	4.27% (active)	19.4%	29.1%	-13% (active)
O=C(NOCCO)c1cc(CN2OCCCC2=O)c(F)c(F)c1Nc1ccc(I)cc1F	22.7%	50.9%	15.4%	36.8%	59.4%	-20% (active)	45.8%	28.9%	64.6%	5.72% (active)
CC[n+]1c(/C=C/C=C2\N(C)c3ccccc3C2(C)C)sc2ccccc21	20%	20%	25.6%	11.7%	7.56% (active)	-3.67% (active)	9.12% (active)	11.9%	14.8%	-59.2% (active)
Cc1ccc(N)cc1CN1C(=O)c2ccccc2C1=O	105%	93.1%	104%	97.1%	105%	86.9%	58.5%	105%	98.5%	105%
O=C1C=CC2(NN=C(c3ccccc3)N2c2cccc(Cl)c2)C(Cl)=C1 (stereo not given)	85.9%	86.5%	82.6%	63.8%	91.8%	84.5%	36.6%	80.1%	98%	103%
C/C(=C(/c1ccc(Cl)cc1)c1ccc(OCCN2CCCCCC2)cc1)c1ccccc1	74.9%	95.8%	93.2%	90.3%	76.3%	82.6%	72.9%	67.8%	82%	15.9%
CCCCCCCCCNCCCCCCCCC	40.4%	69.6%	113%	76.3%	103%	8.18% (active)	-3.05% (active)	99.3%	66.5%	-92.8% (active)
C=CC(=O)Nc1cccc(Oc2nc(Nc3ccc(N4CCN(C)CC4)cc3)nc3ccsc23)c1	32.2%	-2.55% (active)	4.69% (active)	-62% (active)	-59.8% (active)	-70.8% (active)	-77.1% (active)	-74.1% (active)	-84% (active)	-83.3% (active)
C[C@@H]1COCCN1c1cc(C2([S@](C)(=N)=O)CC2)nc(-c2ccnc3[nH]ccc23)n1	-1.16% (active)	39.5%	3.93% (active)	8.86% (active)	9.37% (active)	23%	30.9%	8.97% (active)	2.08% (active)	42.3%
CNC(=O)c1cc(Oc2ccc(NC(=O)Nc3ccc(Cl)c(C(F)(F)F)c3)c(F)c2)ccn1	-25.8% (active)	-16.8% (active)	-13.4% (active)	-48.1% (active)	-35.4% (active)	-20.1% (active)	-69.3% (active)	-2.14% (active)	3.58% (active)	-59% (active)
O=C(/C=C/c1ccc2c(c1)OCO2)c1c(O)c2ccccc2oc1=O	102%	107%	107%	80.9%	103%	103%	75.7%	76.5%	99.8%	99.3%
O=C(Nc1cnn2ccc(N3CCC[C@@H]3c3cc(F)ccc3F)nc12)N1CC[C@H](O)C1	87.8%	93.8%	104%	71.8%	84.1%	89.5%	70.5%	72.4%	91%	71.6%
CN(N)c1nc2sc3c(c2c(=O)[nH]1)CCCC3	93.5%	101%	96.9%	76.6%	104%	107%	89.2%	81.1%	98.2%	100%
CCN1CCN(c2cc(C)nc(N(CCCNc3ccnc4cc(Cl)ccc34)Cc3cccs3)n2)CC1	49%	57.6%	12%	-25.4% (active)	5.44% (active)	11.6%	8.27% (active)	20.1%	-71.8% (active)	-80.2% (active)
CC(=O)Oc1ccccc1C(=O)N=C1[Se]CCN1C(=O)c1ccccc1OC(C)=O	0.294% (active)	-48.4% (active)	-21.7% (active)	-48.1% (active)	-7.43% (active)	-72.4% (active)	-6.48% (active)	-52.6% (active)	-95.8% (active)	-26.9% (active)
Cn1ccnc1C(=O)/C=C/c1ccc(CC(=O)Nc2ccc(Br)cc2)cc1	24.5%	43.2%	6.4% (active)	-32.7% (active)	-11.2% (active)	61.1%	2.89% (active)	3.64% (active)	7.96% (active)	6.56% (active)
COC(=O)[C@H](C)NC(=O)[C@@H](OC)[C@@H]1Cc2cc3cc(OC4CC(OC5CC(O)C(O)C(C)O5)C(O)C(C)O4)c(C)c(O)c3c(O)c2C(=O)[C@H]1OC1CC(OC2CC(OC3CC(C)(O)C(O)C(C)O3)C(O)C(C)O2)C(O)C(C)O1 (stereo not given in full)	-31.1% (active)	-21.5% (active)	11.4%	13%	7.28% (active)	3.12% (active)	-26% (active)	7.05% (active)	-4.86% (active)	-20.5% (active)
